PubChem BioAssay (NCATS)
Active and inactive are the calls of the source. A call without a number means that no potency is given here. Calls follow the shape of the dose curve; as a rule, active = well fitted curve in the direction sought with a large enough effect; inconclusive = small, poorly fitted or top-dose-only effect, or another doubt; inactive = no such curve, though single readings can be large or run the other way.

Test: Validation qHTS assay for inhibitors of Activation Induced Cytidine Deaminase (AID): UDG Counterscreen signal (AID 1347427)
Conditions: biochemical UDG counterscreen, fluorescence signal; series mostly up to 115 µM
How it was run: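 Counterscreen read of UDG activity (2 U/mL, 4/3x) in the FRET deamination format with AID (1 uM, 4/3x), DJC20/DJC23 substrates (250 nM, 4x), 4 h at room temperature. NaOH stop, fluorescence at 560 ex/665 em.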
Potency is read from the fitted curve at half-maximal effect.

Which Potency does the source give for `O=C1Nc2ccc(I)cc2/C1=C/c1cc(Br)c(O)c(Br)c1` here?
The Potency was “inactive”.

For `CNCCNS(=O)(=O)c1cccc2cnccc12`, which Potency is on record?
Its Potency is “inactive”.

Which Potency does the source give for `N#CC(=C(\N)Sc1ccccc1N)/C(C#N)=C(/N)Sc1ccccc1N` here?
The Potency was “inactive”.

For `Oc1cc2c(cc1O)C(c1ccccc1)CNCC2` (stereo not drawn), which Potency is on record?
The Potency was “inactive”.

For `CCCCOC(=O)NS(=O)(=O)c1sc(CC(C)C)cc1-c1ccc(Cn2c(CC)nc3c(C)cc(C)nc32)cc1`, which Potency is on record?
The Potency was “inactive”.

With `NCCCCN=C(N)N` as the molecule, how does the Potency read?
Its Potency is “inactive”.

Which Potency does the source give for `OC[C@H]1O[C@@H](n2cnc3cncnc32)[C@H](O)[C@@H]1O` here?
Its Potency is “inactive”.

With `CCCCCCCCCCC(C)(C)C(=O)Nc1c(OC)cc(OC)cc1OC` as the molecule, how does the Potency read?
Its Potency is “inactive”.

Which Potency does the source give for `CC(C)(C)c1ccc(/C=C/C(=O)Nc2ccc3c(c2)OCCO3)cc1` here?
Its Potency is “inactive”.

For `O=c1[nH]c(=S)[nH]c(-c2ccccc2)c1Cc1c(O)ccc2ccccc12`, which Potency is on record?
The Potency was “inactive”.

With `Cn1c(=O)[nH]c2ncn(C)c2c1=O` as the molecule, how does the Potency read?
Its Potency is “inactive”.

With `O=C(O)C1=CC(=C(c2ccc(O)c(C(=O)O)c2)c2ccc(O)c(C(=O)O)c2)C=CC1=O` as the molecule, how does the Potency read?
The Potency was 89.1 µM (active).

Which Potency does the source give for `CCC1(O)CC2CN(CCc3c([nH]c4ccccc34)[C@@](C(=O)OC)(c3cc4c(cc3OC)N(C=O)C3[C@]45CCN4CC=C[C@@](CC)([C@@H](OC(C)=O)[C@]3(O)C(=O)OC)[C@H]45)C2)C1` (stereo partly drawn) here?
Its Potency is “inactive”.

Which Potency does the source give for `N[C@H]1CONC1=O` here?
Its Potency is “inactive”.

With `C=CCNc1ncnc2ccc(Br)cc12` as the molecule, how does the Potency read?
Its Potency is “inactive”.

For `C=CCN1CCc2c(cc(O)c(O)c2Br)[C@@H](c2ccccc2)C1`, which Potency is on record?
Its Potency is “inactive”.

With `O=C(O)C1CCNCC1` as the molecule, how does the Potency read?
The Potency was “inactive”.

With `NCCNS(=O)(=O)c1cccc2c(Cl)cccc12` as the molecule, how does the Potency read?
Its Potency is “inactive”.
